According to the supplement of paper PMC10646978:
± gives the standard deviation.

What was measured:
Conditions in all cases: modulator concentration 10 µM
[1] = system: RAW-Dual (murine macrophage reporter line); test: NF-kB reporter (SEAP) activity fold change vs agonist alone; higher = enhanced NF-kB activity
How it was run: (§1)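 RAW-Dual murine macrophage reporter cells were seeded at 50 000 per well in 384-well plates and pre-incubated 1 hour at 37 °C with compound pin-transferred to 10 μM final. After 1 hour, a PRR agonist was added and cells incubated overnight. Supernatant NF-κB (SEAP, QUANTI-Blue, 620 nm absorbance) and IRF (Lucia luciferase, QUANTI-Luc, luminescence) signals were divided by the mean agonist-only control on the same plate to give fold change. Two replicate plates were averaged, with errors by propagation.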

[2] = system: RAW-Dual (murine macrophage reporter line); test: IRF reporter (Lucia luciferase) activity fold change vs agonist alone; higher = enhanced IRF activity
How it was run: as §1

[3] = system: RAW-Dual (murine macrophage reporter line); test: viability score (confluency relative to resting cells, overnight) (fraction); higher = more viable, active = viable (0.7 or more)
How it was run: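 Overnight exposure to 10 μM final compound was carried out on RAW-Dual macrophages in 384-well plates. IncuCyte software generated two confluency masks over all wells imaged with IncuCyte. The viability score gives confluency in relation to resting cells. A compound met the cutoff if each mask exceeded 70% of resting cells.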

[4] = agonist: CpG ODN 1826 0.5 ug/mL

| Compound | NF-kB reporter [1, 4] | NF-kB reporter ([1]; agonist: LPS 0.1 ug/mL) | NF-kB reporter ([1]; agonist: MPLA […]) | IRF reporter ([2]; agonist: 3'3'-cGAMP 10 ug/mL) | IRF reporter ([2]; agonist: LPS 0.1 ug/mL) | IRF reporter ([2]; agonist: MPLA […]) | viability score [3] |
| --- | --- | --- | --- | --- | --- | --- | --- |
| Cc1ccc(S(=O)(=O)O)cc1.NC(=O)c1cccc2cn(-c3ccc([C@@H]4CCCNC4)cc3)nc12 | 0.0798 ± 0.0034 | 0.142 ± 0.017 | 0.372 ± 0.027 | 0.041 ± 0.0076 | 0.0678 ± 0.01 | 0.0808 ± 0.016 | 0.881 (active) |
| CCCCc1nc(C)c(CC(=S)N(C)C)c(=O)n1Cc1ccc(-c2ccccc2-c2nnn[nH]2)cc1 | 0.589 ± 0.025 | 0.273 ± 0.022 | 1.36 ± 0.077 | 0.0858 ± 0.062 | 3.7 ± 0.2 | 8.26 ± 0.79 | 0.139 (inactive) |
| Cc1cn2c(nc1=O)OC1C(O)C(CO)OC12 (centres undefined) | 1.01 ± 0.08 | 1.02 ± 0.075 | 0.953 ± 0.091 | 1.02 ± 0.048 | 1.29 ± 0.2 | 1.44 ± 0.4 | 1.03 (active) |
| COc1ccc(N(CC(=O)Nc2ccccc2C(F)(F)F)S(C)(=O)=O)cc1Cl | 0.96 ± 0.075 | 1.02 ± 0.097 | 0.979 ± 0.045 | 0.961 ± 0.17 | 1.02 ± 0.045 | 1.02 ± 0.19 | 1 (active) |
| CC(NC(=O)C(=O)NN=Cc1ccc(Cl)cc1Cl)c1ccccc1 (centres undefined) | 0.967 ± 0.095 | 1.16 ± 0.077 | 0.953 ± 0.084 | 1.22 ± 0.051 | 1.39 ± 0.16 | 1.14 ± 0.11 | 0.991 (active) |
| Cc1ccc(C=NN=C(c2ccccc2)c2ccccc2)o1 | 0.796 ± 0.061 | 0.988 ± 0.076 | 1.05 ± 0.15 | 0.61 ± 0.028 | 0.975 ± 0.098 | 1.07 ± 0.2 | 1.02 (active) |
| O=c1[nH]cnc2ccccc12 | 0.416 ± 0.14 | 0.159 ± 0.013 | 0.215 ± 0.019 | 0.133 ± 0.013 | 0.378 ± 0.098 | 0.0913 ± 0.014 | 0.561 (inactive) |
| COc1ccc(Cl)cc1S(=O)(=O)NCc1ccccn1 | 1.11 ± 0.07 | 0.901 ± 0.1 | 0.986 ± 0.026 | 1.01 ± 0.059 | 1.01 ± 0.1 | 0.936 ± 0.15 | 0.996 (active) |
| CCc1ccc(CCOc2ccc(CC3SC(=O)NC3=O)cc2)nc1.Cl (centres undefined) | 1.34 ± 0.27 | 1.04 ± 0.12 | 0.983 ± 0.062 | 0.736 ± 0.028 | 1.22 ± 0.18 | 1.19 ± 0.097 | 0.997 (active) |
| Cc1ccc(-c2cc(C(F)(F)F)n3nc(C(=O)NCCCN4CCOCC4)cc3n2)cc1 | 0.995 ± 0.083 | 1.06 ± 0.098 | 0.983 ± 0.082 | 0.968 ± 0.024 | 1.31 ± 0.22 | 1.13 ± 0.22 | 1.01 (active) |
| COC(=O)/C=C/C(=O)OC | 1.2 ± 0.17 | 1.06 ± 0.17 | 1.01 ± 0.064 | 0.61 ± 0.019 | 1.19 ± 0.28 | 1.09 ± 0.12 | 1 (active) |
| O=C(C=Cc1ccccc1)NC(NC(=S)Nc1ccc(Cl)cc1)C(Cl)(Cl)Cl (centres undefined) | 1.16 ± 0.11 | 0.783 ± 0.11 | 5.38 ± 0.2 | 0.404 ± 0.07 | 0.804 ± 0.036 | 1.74 ± 0.19 | 0.166 (inactive) |
| CCOc1ccccc1OCCCCOc1cccc(Br)c1 | 0.728 ± 0.06 | 1.05 ± 0.075 | 0.968 ± 0.067 | 1.19 ± 0.031 | 1.49 ± 0.24 | 1.2 ± 0.2 | 1 (active) |
| Brc1ccc(-c2cc(-c3ccccc3)nc(N3CCOCC3)n2)cc1 | 0.81 ± 0.087 | 0.995 ± 0.11 | 1.12 ± 0.13 | 0.977 ± 0.059 | 1.35 ± 0.25 | 1.59 ± 0.38 | 1.01 (active) |
| C[C@H](Cc1cc2c(c(C(N)=O)c1)N(CCCO)CC2)NCCOc1ccccc1OCC(F)(F)F | 1.2 ± 0.2 | 1.09 ± 0.29 | 1.03 ± 0.057 | 0.732 ± 0.058 | 1.05 ± 0.26 | 0.893 ± 0.2 | 0.998 (active) |
| CN(C)CCNC(=S)NC(=O)C12CCC3CC(CC(C3)C1)C2 | 0.978 ± 0.1 | 1 ± 0.094 | 0.982 ± 0.062 | 0.994 ± 0.033 | 1.5 ± 0.17 | 1.07 ± 0.068 | 1.01 (active) |
| CCCCCCc1cc2cc(-c3nc(-c4ccc(Oc5ccccc5)cc4)cs3)c(=O)oc2cc1O | 0.962 ± 0.096 | 1.04 ± 0.085 | 0.946 ± 0.068 | 0.873 ± 0.024 | 1.42 ± 0.22 | 1.12 ± 0.29 | 1.01 (active) |
| CCOc1ccc(CC(=O)NC2(c3nc(-c4ccccc4)no3)CCCCC2)cc1OCC | 0.697 ± 0.031 | 1.02 ± 0.095 | 0.93 ± 0.058 | 1.03 ± 0.049 | 1.24 ± 0.32 | 1.3 ± 0.37 | 0.979 (active) |
| Cc1cc(-c2ccccc2)nnc1NCCN1CCOCC1.Cl.Cl | 1.19 ± 0.28 | 1.04 ± 0.1 | 1 ± 0.073 | 0.966 ± 0.049 | 1.28 ± 0.14 | 1.27 ± 0.12 | 0.989 (active) |
| Ic1ccc(N=Cc2ccc(C=Nc3ccc(I)cc3)cc2)cc1 | 1.03 ± 0.081 | 0.868 ± 0.083 | 0.997 ± 0.097 | 0.954 ± 0.038 | 1.24 ± 0.19 | 1.44 ± 0.23 | 1.02 (active) |
| COC(=O)C1=C(C)NC(C)=C(C(=O)O[C@@H]2CCCN(Cc3ccccc3)C2)[C@@H]1c1cccc([N+](=O)[O-])c1 [Prestw-1766] | 0.317 ± 0.025 | 0.731 ± 0.069 | 0.717 ± 0.071 | 0.412 ± 0.043 | 1.1 ± 0.14 | 0.886 ± 0.21 | 1.07 (active) |
| Cc1cccc(C)c1NC(=O)CC(C)c1ccccc1 (centres undefined) | 0.982 ± 0.31 | 1.12 ± 0.16 | 1.2 ± 0.14 | 1.03 ± 0.033 | 0.937 ± 0.25 | 1.17 ± 0.33 | 0.915 (active) |
| CCCCCCCC(O)CC(CC1CCCCC1)C(=O)NN (centres undefined) | 0.721 ± 0.056 | 0.912 ± 0.074 | 0.977 ± 0.093 | 0.88 ± 0.062 | 1.19 ± 0.22 | 1.28 ± 0.28 | 1.02 (active) |
| COc1cc2nc(N3CCN(C(=O)C4CCCO4)CC3)nc(N)c2cc1OC.Cl.O.O (centres undefined) | 0.675 ± 0.12 | 0.937 ± 0.069 | 0.863 ± 0.052 | 0.963 ± 0.029 | 1.09 ± 0.094 | 1.16 ± 0.2 | 0.996 (active) |
| COc1ccc(C(=O)Nc2ccc(Br)c(C)c2)cc1 | 1.03 ± 0.089 | 1.1 ± 0.088 | 1.1 ± 0.038 | 0.767 ± 0.029 | 1.01 ± 0.098 | 1.2 ± 0.14 | 1 (active) |
| COc1cc2c(cc1OC)C(=O)C(CC1CCN(Cc3ccccc3)CC1)C2 (centres undefined) | 0.586 ± 0.14 | 0.954 ± 0.058 | 1.05 ± 0.066 | 0.797 ± 0.027 | 0.813 ± 0.096 | 0.897 ± 0.11 | 0.99 (active) |
| O=C(Nc1cc(C(F)(F)F)cc(C(F)(F)F)c1)c1c(F)cccc1F | 0.953 ± 0.099 | 1.07 ± 0.075 | 0.911 ± 0.069 | 0.987 ± 0.07 | 1.29 ± 0.14 | 1.07 ± 0.072 | 1.01 (active) |
